# Data reported in PubChem BioAssay (Tox21).
# Records with an inconclusive call do not appear. A call without a number means that no potency is given here. Active and inactive are the calls of the source. Unless noted, calls come from the whole dose curve; as a rule, active = well fitted curve in the direction sought with a large enough effect in the repeat runs; inconclusive = weak or mixed curves; inactive = no such curve, though single readings can be large; an effect the other way counts as inactive or inconclusive.
# Key:
# [1] = qHTS assay to identify small molecule that activate the aryl hydrocarbon receptor (AhR) signaling pathway - cell viability counter screen (AID 743086);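 note: HepG2 liver cells carrying the AhR DRE luciferase reporter; series mostly up to about 70 µM; nearly all actives have a fitted effect of over 45% in size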
# Method in brief: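 HepG2-AhR-luc (HG2L7.5c1) cells, 4000/well, treated 24 h at 37 C with compound; viability measured as CellTiter-Fluor fluorescence after 30 min in the same wells as the luciferase read.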
# [2] = target: Peroxisome proliferator-activated receptor gamma (Homo sapiens) (UniProt P37231); test: qHTS assay to identify small molecule agonists of the peroxisome proliferator-activated receptor gamma (PPARg) signaling pathway (AID 743094; active = well fitted activation curve with a large enough effect in the signal ratio in the repeat runs, not every such curve was filed as active; the % refers to the signal ratio)
# Peroxisome proliferator-activated receptor gamma (Homo sapiens), sequence (P37231 whole entry, looked up): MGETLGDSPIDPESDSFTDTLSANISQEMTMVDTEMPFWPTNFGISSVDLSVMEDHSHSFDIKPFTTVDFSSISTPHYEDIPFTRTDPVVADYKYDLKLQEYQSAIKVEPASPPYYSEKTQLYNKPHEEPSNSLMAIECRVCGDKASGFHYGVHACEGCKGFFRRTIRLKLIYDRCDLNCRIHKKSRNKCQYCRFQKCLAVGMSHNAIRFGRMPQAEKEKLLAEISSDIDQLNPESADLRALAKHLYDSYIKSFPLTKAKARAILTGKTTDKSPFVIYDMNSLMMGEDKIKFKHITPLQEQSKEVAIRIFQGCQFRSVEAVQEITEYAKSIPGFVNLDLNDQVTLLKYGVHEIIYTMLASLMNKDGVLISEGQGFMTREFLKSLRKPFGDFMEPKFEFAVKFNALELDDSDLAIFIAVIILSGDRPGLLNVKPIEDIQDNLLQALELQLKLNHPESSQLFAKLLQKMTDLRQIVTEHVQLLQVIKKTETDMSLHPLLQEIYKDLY
# Method in brief: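 Reporter activation was scored by fluorescence of cleaved LiveBLAzer B/G substrate (1 h, room temperature) in PPARg-bla HEK293H cells previously treated 17 h at 37C with DMSO-dissolved compounds.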
# [3] = qHTS assay for small molecule agonists of the antioxidant response element (ARE) signaling pathway (AID 743202; active = well fitted activation curve with a large enough effect in the signal ratio in the repeat runs, not every such curve was filed as active; the % refers to the signal ratio; note: potency is the fitted concentration of half-maximal effect)
# Method in brief: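 HepG2 ARE-bla cells; 16 h treatment at 37 C; FRET-based beta-lactamase fluorescence read after 2 h substrate incubation at room temperature.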
# [4] = qHTS assay for small molecule agonists of the antioxidant response element (ARE) signaling pathway - cell viability counter screen (AID 743203; calls by dose curve; note: nearly all actives have a fitted effect of over 55% in size)
# Method in brief: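 Viability counter screen: stably transfected ARE-bla HepG2 line, 16 hrs compound exposure at 37C/5% CO2, ATP-based CellTiter-Glo luminescence measured in the reporter wells.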
# [5] = qHTS assay for small molecule activators of the heat shock response signaling pathway - cell viability counter screen (AID 743209); note: nearly all actives have a fitted effect of over 50% in size
# Method in brief: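 Viability of HSE-bla HeLa cells is measured with CellTiter-Glo in the wells already used for the reporter read. Compound exposure lasts 5 h at 37 C, and luminescence is read after 30 min at room temperature.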
# [6] = qHTS assay for small molecule activators of the heat shock response signaling pathway (AID 743210; active = well fitted activation curve with a large enough effect in the signal ratio in the repeat runs, with a control signal flat, not every such curve was filed as active; the % refers to the signal ratio;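 note: HeLa cells with beta-lactamase reporter driven by heat shock elements; series mostly up to about 63 µM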)
# Method in brief: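 Following overnight attachment, HSE-bla HeLa cells received test compounds for 5 h at 37 C; beta-lactamase activity was then detected via FRET substrate fluorescence.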
# [7] = qHTS assay to identify small molecule agonists of the peroxisome proliferator-activated receptor delta (PPARd) signaling pathway - cell viability counter screen (AID 743211); note: nearly all actives have a fitted effect of over 55% in size
# Method in brief: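 PPARd-bla HEK293H cells (UAS-beta-lactamase reporter) were treated with compounds for 17 h at 37 C. Viability was then read in the same wells by CellTiter-Glo luminescence after 30 min at room temperature.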
# [8] = target: Peroxisome proliferator-activated receptor delta (Homo sapiens) (UniProt Q03181); test: qHTS assay to identify small molecule agonists of the peroxisome proliferator-activated receptor delta (PPARd) signaling pathway (AID 743212; calls by dose curve)
# Peroxisome proliferator-activated receptor delta (Homo sapiens), sequence (Q03181 whole entry, looked up): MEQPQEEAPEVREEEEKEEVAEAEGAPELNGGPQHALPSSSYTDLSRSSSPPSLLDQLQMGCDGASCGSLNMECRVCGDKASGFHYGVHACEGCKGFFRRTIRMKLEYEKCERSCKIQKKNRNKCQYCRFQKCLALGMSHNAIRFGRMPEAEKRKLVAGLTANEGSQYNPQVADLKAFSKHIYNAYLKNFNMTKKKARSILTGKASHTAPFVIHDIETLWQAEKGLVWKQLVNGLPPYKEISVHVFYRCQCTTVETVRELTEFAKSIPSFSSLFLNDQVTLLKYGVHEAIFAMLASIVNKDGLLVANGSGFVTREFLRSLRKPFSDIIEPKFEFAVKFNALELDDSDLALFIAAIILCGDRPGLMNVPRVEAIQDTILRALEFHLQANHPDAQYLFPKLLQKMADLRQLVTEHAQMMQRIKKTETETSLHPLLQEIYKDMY
# Method in brief: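 Tox21 library screened in GeneBLAzer PPARd UAS-bla HEK293H cells. After compound treatment at 37 C, a FRET-based beta-lactamase substrate was applied for 2 h and fluorescence recorded.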
# [9] = qHTS assay to identify small molecule antagonists of the peroxisome proliferator-activated receptor delta (PPARd) signaling pathway - cell viability counter screen (AID 743213); note: nearly all actives have a fitted effect of over 50% in size
# Method in brief: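 Same-well viability: cells pre-incubated 5 h, dosed with compound plus 300 nM L165041, kept 17 h at 37 C, FRET substrate 2 h RT, then CellTiter-Glo 30 min RT and luminescence.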
# [10] = target: Peroxisome proliferator-activated receptor delta (Homo sapiens) (UniProt Q03181); test: qHTS assay to identify small molecule antagonists of the peroxisome proliferator-activated receptor delta (PPARd) signaling pathway (AID 743215; active = well fitted inhibition curve with a large enough effect in the signal ratio in the repeat runs, not every such curve was filed as active; the % refers to the signal ratio;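 note: cells stimulated with agonist L165041 at 300 nM final during compound exposure; series mostly up to about 62 µM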)
# Method in brief: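 Plated HEK293H PPARd-bla cells rested 5 h at 37 C and 5% CO2. Compound, then agonist L165041 at 300 nM final, was added; 17 h at 37 C followed. Substrate loading, 2 h room temperature, fluorescence measured.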
# [11] = qHTS assay to identify small molecule agonists of the farnesoid-X-receptor (FXR) signaling pathway - cell viability counter screen (AID 743218); note: nearly all actives have a fitted effect of over 45% in size
# Method in brief: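 Viability of FXR-bla HEK 293T cells is measured by ATP-based CellTiter-Glo luminescence following 16 h compound treatment at 37 C and a prior 2 h room-temperature beta-lactamase substrate step.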
# [12] = qHTS assay to identify small molecule antagonists of the farnesoid-X-receptor (FXR) signaling pathway - cell viability counter screen (AID 743221; active = well fitted cell-killing curve with a large enough effect in the repeat runs, not every such curve was filed as active; note: nearly all actives have a fitted effect of over 50% in size)
# Method in brief: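 FXR-UAS-bla HEK 293T cells were treated with test compounds plus chenodeoxycholic acid (50 uM final) for 16 h at 37 C. Cell viability in the same wells was then read as CellTiter-Glo luminescence after 30 min at room temperature.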
# [13] = target: Peroxisome proliferator-activated receptor gamma (Homo sapiens) (UniProt P37231); test: qHTS assay to identify small molecule antagonists of the peroxisome proliferator-activated receptor gamma (PPARg) signaling pathway (AID 743191; calls by dose curve; note: series mostly up to about 63 µM; nearly all actives have a fitted effect of over 30% in size)
# Method in brief: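 GeneBLAzer PPARg UAS-bla HEK293H cells, 5 h post-plating, exposed to compounds 17 h at 37C. LiveBLAzer B/G FRET substrate added for 1 h at room temperature; beta-lactamase reporter read by fluorescence intensity.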
# [14] = qHTS assay to identify small molecule antagonists of the peroxisome proliferator-activated receptor gamma (PPARg) signaling pathway - cell viability counter screen (AID 743194); note: nearly all actives have a fitted effect of over 55% in size
# Method in brief: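 Cytotoxicity counter screen in PPARg-bla HEK293H cells, same wells as reporter assay. Compounds plus 50 nM rosiglitazone (final) for 17 h at 37 C, then viability read by CellTiter-Glo luminescence.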
# [15] = target: Bile acid receptor (Homo sapiens) (UniProt Q96RI1); test: qHTS assay to identify small molecule antagonists of the farnesoid-X-receptor (FXR) signaling pathway (AID 743217; active = well fitted inhibition curve with a large enough effect in the signal ratio in the repeat runs, not every such curve was filed as active; the % refers to the signal ratio)
# Bile acid receptor (Homo sapiens), sequence (Q96RI1 whole entry, looked up): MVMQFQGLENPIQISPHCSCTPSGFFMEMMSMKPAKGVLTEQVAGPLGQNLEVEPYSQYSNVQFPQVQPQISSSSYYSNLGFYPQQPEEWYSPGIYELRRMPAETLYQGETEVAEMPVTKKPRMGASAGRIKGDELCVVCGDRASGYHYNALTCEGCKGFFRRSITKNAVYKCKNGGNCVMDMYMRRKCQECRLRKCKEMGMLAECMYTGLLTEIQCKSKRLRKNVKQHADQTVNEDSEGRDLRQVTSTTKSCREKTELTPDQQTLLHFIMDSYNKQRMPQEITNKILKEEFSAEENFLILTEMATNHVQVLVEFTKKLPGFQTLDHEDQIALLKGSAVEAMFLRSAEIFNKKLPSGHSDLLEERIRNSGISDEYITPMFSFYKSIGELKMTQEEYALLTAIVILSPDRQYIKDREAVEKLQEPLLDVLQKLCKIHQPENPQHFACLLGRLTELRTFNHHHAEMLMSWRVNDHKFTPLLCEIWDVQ
# Method in brief: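 Screen of the Tox21 10K library in quantitative HTS format using FXR-UAS-bla HEK 293T reporter cells. Agonist chenodeoxycholic acid, 50 uM final, added with compounds; 16 h incubation at 37 °C; beta-lactamase FRET fluorescence measured.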
# [16] = target: Bile acid receptor (Homo sapiens) (UniProt Q96RI1); test: qHTS assay to identify small molecule agonists of the farnesoid-X-receptor (FXR) signaling pathway (AID 743220; active = well fitted activation curve with a large enough effect in the signal ratio in the repeat runs, not every such curve was filed as active; the % refers to the signal ratio)
# Method in brief: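 FXR-UAS-bla HEK 293T cells carrying a UAS-driven beta-lactamase reporter were plated for 5 h at 37C/5% CO2, then exposed to DMSO-dissolved Tox21 10K compounds for 16 h at 37C. A LiveBLAzer B/G FRET substrate was loaded for 2 h at room temperature before fluorescence reading.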
# [17] = target: Vitamin D3 receptor (Homo sapiens) (UniProt P11473); test: qHTS assay to identify small molecule agonists of the vitamin D receptor (VDR) signaling pathway (AID 743222; calls by dose curve)
# Vitamin D3 receptor (Homo sapiens), sequence (P11473 whole entry, looked up): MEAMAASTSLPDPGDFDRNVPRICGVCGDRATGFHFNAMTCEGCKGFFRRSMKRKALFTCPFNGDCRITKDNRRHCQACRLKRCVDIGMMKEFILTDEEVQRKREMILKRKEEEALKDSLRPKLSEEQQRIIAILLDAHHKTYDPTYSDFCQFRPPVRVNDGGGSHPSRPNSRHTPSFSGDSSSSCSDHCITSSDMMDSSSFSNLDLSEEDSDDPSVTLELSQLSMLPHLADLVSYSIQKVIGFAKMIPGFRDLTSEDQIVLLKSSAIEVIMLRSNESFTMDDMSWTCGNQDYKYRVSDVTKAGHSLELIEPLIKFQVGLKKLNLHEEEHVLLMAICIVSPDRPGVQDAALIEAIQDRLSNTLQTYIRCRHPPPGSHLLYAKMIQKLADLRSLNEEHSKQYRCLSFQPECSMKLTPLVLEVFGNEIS
# Method in brief: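 Fluorescence from cleaved LiveBLAzer B/G FRET substrate served as readout. VDR-bla cells had been treated 16 h at 37C with test compounds in DMSO, following a 4 h settling period, and substrate was loaded for 2 h at RT.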
# [18] = qHTS assay to identify small molecule agonists of the vitamin D receptor (VDR) signaling pathway - cell viability counter screen (AID 743224); note: series mostly up to about 63 µM; nearly all actives have a fitted effect of over 50% in size
# Method in brief: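 Compounds were pin-transferred onto VDR-bla cells plated 4 h earlier; following 16 h incubation at 37C, cell viability was quantified by CellTiter-Glo luminescence after 30 min at room temperature.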
# [19] = target: Vitamin D3 receptor (Homo sapiens) (UniProt P11473); test: qHTS assay to identify small molecule antagonists of the vitamin D receptor (VDR) signaling pathway (AID 743223; active = well fitted inhibition curve with a large enough effect in the signal ratio in the repeat runs, not every such curve was filed as active; the % refers to the signal ratio)
# Method in brief: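 VDR-bla cells were plated, incubated 4 h at 37C, then given compound and 1alpha,25-dihydroxyvitamin D3 (3 nM final). After 16 h at 37C, LiveBLAzer B/G FRET substrate was added for 2 h at room temperature and fluorescence read.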
SMILES,outcome [1],outcome [2],Potency [3],outcome [4],Potency [5],outcome [6],outcome [7],outcome [8],outcome [9],outcome [10],outcome [11],outcome [12],outcome [13],outcome [14],outcome [15],outcome [16],outcome [17],outcome [18],outcome [19]
N=C(N)N,inactive,inactive,inactive,inactive,inactive,inactive,inactive,inactive,inactive,inactive,inactive,inactive,,,,,,,
Cc1cc(=O)oc2cc(O[C@@H]3SC[C@@H](O)[C@H](O)[C@H]3O)ccc12,,,inactive,inactive,inactive,inactive,inactive,inactive,inactive,inactive,inactive,inactive,inactive,inactive,inactive,inactive,inactive,inactive,
CCN1CCN(C(=O)N[C@@H](C(=O)N[C@@H]2C(=O)N3C(C(=O)O)=C(CSc4nnnn4C)CS[C@H]23)c2ccc(O)cc2)C(=O)C1=O,inactive,inactive,,inactive,,inactive,inactive,inactive,,inactive,inactive,,,,,,,,
Cc1cc(N)no1,inactive,,,inactive,inactive,inactive,,inactive,inactive,inactive,inactive,inactive,,inactive,,,inactive,inactive,inactive
Cc1nnc(C(=O)NC(C)(C)c2nc(C(=O)NCc3ccc(F)cc3)c(O)c(=O)n2C)o1,inactive,,,inactive,inactive,inactive,inactive,inactive,,,inactive,inactive,,,,,inactive,inactive,
CC(=O)OCC(=O)[C@@]1(O)CC[C@H]2[C@@H]3CCC4=CC(=O)C=C[C@]4(C)[C@H]3[C@@H](O)C[C@@]21C,inactive,,inactive,inactive,,,inactive,inactive,inactive,,inactive,inactive,,inactive,,,,inactive,inactive
C[C@@H]1CCC[C@H](C)N1CCCC(O)(c1ccccc1)c1ccccn1 (some centres undefined),,,inactive,inactive,,inactive,inactive,inactive,,,inactive,inactive,inactive,,,,,inactive,
CC(=O)O[C@@H]1CC2C3CCc4cc(OC(=O)c5ccccc5)ccc4C3CCC2(C)[C@H]1OC(C)=O (some centres undefined),,,inactive,inactive,inactive,inactive,inactive,,inactive,,inactive,inactive,,inactive,inactive,inactive,,inactive,inactive
Nc1nc(Cl)cc(Cl)n1,inactive,inactive,,inactive,,,inactive,,inactive,inactive,inactive,inactive,,,inactive,inactive,,inactive,
CCCc1ncc(C(=O)O)s1,,,inactive,inactive,inactive,inactive,inactive,inactive,inactive,inactive,inactive,inactive,inactive,inactive,inactive,inactive,inactive,inactive,inactive
O=C(O)Cc1ccccc1Oc1ccc(Cl)cc1Cl,,inactive,,inactive,inactive,inactive,,,inactive,,inactive,inactive,,inactive,inactive,inactive,,inactive,
CNC(=O)c1c(I)c(NC(C)=O)c(I)c(C(=O)O)c1I,,,inactive,inactive,inactive,inactive,inactive,inactive,inactive,inactive,inactive,,,inactive,,,,inactive,
Cc1cc2c(cc1CC(=O)c1sccc1S(=O)(=O)Nc1onc(C)c1Cl)OCO2,,,,inactive,inactive,,inactive,inactive,,,inactive,inactive,,inactive,,,,inactive,
CC(C)(O)c1ccc(C(C)(C)O)cc1,inactive,inactive,inactive,inactive,,inactive,inactive,,inactive,,inactive,inactive,,,,,,inactive,
CO/N=C(\C(=O)O)c1csc(NC(=O)CCl)n1,,,13.3 µM (active),inactive,inactive,inactive,,,,,inactive,inactive,,inactive,,,inactive,inactive,inactive
NNC(=O)CCCCC(=O)NN,,inactive,inactive,inactive,inactive,inactive,inactive,inactive,inactive,,inactive,inactive,,inactive,inactive,inactive,inactive,inactive,
CCN(CC)CC(=O)Oc1ccc(NC(C)=O)cc1,,,inactive,inactive,inactive,inactive,inactive,inactive,inactive,inactive,inactive,inactive,inactive,inactive,inactive,inactive,inactive,inactive,
O=C1CCCc2c(O)cccc21,,,,inactive,inactive,inactive,inactive,,inactive,,inactive,inactive,,inactive,inactive,inactive,inactive,inactive,
CCCCCCCCCCCBr,inactive,inactive,inactive,inactive,,,inactive,inactive,inactive,inactive,inactive,inactive,,,inactive,inactive,inactive,inactive,inactive
O=C1Nc2ccccc2C1=O,inactive,inactive,27.1 µM (active),inactive,inactive,inactive,inactive,inactive,inactive,inactive,inactive,inactive,,,,,inactive,inactive,
CCCCCCCCCCCCCC(=O)OCC,inactive,inactive,,inactive,inactive,inactive,inactive,inactive,inactive,,,inactive,,,,,inactive,inactive,inactive
